Assay outcomes deposited in PubChem BioAssay by several laboratories.
Compounds with a hit are over-represented: about 2.9% of the library has one in this group of screens.
TRPM1 prom inh: reduces MITF-dependent TRPM1 promoter luciferase signal. AID 488899. 330,000 compounds, 0.83% hits. SK-MEL-5 TRPM1 promoter luciferase, 24 h. inhibition, % at 12.5 µM;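 active = mean inhibition across replicates of 60% or more, whatever share of single replicates reaches that level; inconclusive = some that reach 60%, reason not given; inactive = mean inhibition across replicates below 60%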
Peg3 promoter: inhibitors of Peg3 promoter | HeLa PEG-Prom luciferase reporter, luminescence, overnight | inhibition, % at 20 µM | 360,000 compounds, 1.7% hits | AID 588405;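 active = inhibition of at least 50% at 20 µM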
Shn3 inh set2: reduces Shn3 3'UTR luciferase signal in osteoblasts; Clone20 osteoblast Shn3 3'UTR firefly luciferase, 24 h; inhibition, % at 12.5 µM; 360,000 compounds, 0.52% hits;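 active = mean inhibition of at least 75% with every replicate also reaching 75%; inconclusive = mean inhibition at least 75% but some replicate below; inactive = mean inhibition below 75%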;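 also: 0% = median of neutral control wells and 100% = pilot-screen positive control compound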
LMP1 NFkB inh: reduces LMP1-driven NF-kappaB luciferase signal; LMP1-induced NF-kappaB luciferase reporter cells, luminescence; inhibition, % at 12.5 µM; 350,000 compounds, 0.69% hits; AID 504558; in the data active = inhibition above about 41%; inconclusive = no clear call, values can overlap the other calls;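 also: 0% = neutral control wells and 100% = reference inhibitor control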
KKLEB tox: reduces viability of KKLEB cystic fibrosis airway cells. KKLEB CF airway cells viability, ATPlite luminescence, overnight; stronger effect = lower value; cells stimulated with P. aeruginosa culture filtrate. activity change (cytotoxicity), % at 5 µM. 360,000 compounds, 0.36% hits. AID 602141;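 active = corrected activity change at or below -50% at 5 µM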
CF NFkB block: cystic fibrosis NF-kB activation inhibition. KKLEB NF-kB-GFP reporter, PAF-induced, GFP fluorescence overnight. inhibition, % at 5 µM. 360,000 compounds, 0.86% hits;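 active = at least 50% inhibition at 5 µM, scaled per plate between neutral and stimulator controls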;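 also: PAF is a Pseudomonas aeruginosa culture filtrate used as stimulus; plate controls were PAF-stimulated DMSO wells for no effect and unstimulated DMSO wells for full effect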
An asterisk follows results filed as active; ? = inconclusive; . = not tested or not shown; ! = a repeat was not active.

SMILES	TRPM1 prom inh	Peg3 promoter	Shn3 inh set2	LMP1 NFkB inh	KKLEB tox	CF NFkB block
O=C(O)CC(C(=O)O)C(=Cc1ccccc1)c1ccccc1 (centres undefined)	.	-17.0	-3.5	-9.0	2.1	-0.3
CCOCCCNC(=O)/C(C#N)=C/c1ccc(Cl)c([N+](=O)[O-])c1	89.1*	105.0*	0.3	57.5*	8.2	-1.7
COc1cccc(/C=N\NC(=O)c2ccc(C)nc2)c1	-0.3	1.2	-28.7	86.1*	-2.4	3.3
CNC(=S)N1N=C(c2cccs2)CC1c1ccc(F)cc1 (centres undefined)	5.7	25.3	5.9	49.6*	0.4	-11.6
Cc1cc(C(=O)CSc2nnc(-c3cccs3)o2)c(C)n1-c1ccccc1	39.2	24.5	15.3	58.4*	15.3	-1.8
CN(C)c1ccc(/C=N/Nc2cccc(C(=O)O)c2)cc1	84.0*	-161.7	92.2*	60.8*	2.0	13.7
O=C(COc1cccc(NC(=O)c2cccc([N+](=O)[O-])c2)c1)c1ccc(Br)cc1	15.4	50.1*	35.5	2.2	1.7	4.4
COc1ccc(C(=O)C(CN2CCOCC2)c2ccccc2)cc1 (centres undefined)	83.2*	98.1*	89.3*	?	-60.6*	54.3*
CC(=O)c1cccc(OCC(=O)c2cc(C)n(-c3cc(C)on3)c2C)c1	12.9	-9.7	33.1	4.0	-3.0	-6.1
O=C(CN(Cc1cccs1)C(=O)CNS(=O)(=O)c1ccccc1)NCc1ccco1	9.7	10.0	-7.2	89.7*	4.6	16.5
Cn1c(-c2ccc(C#N)cc2)c(C#Cc2ccccc2)c2ccccc21	2.3	-30.2	-3.2	-24.7	10.2	-6.9
CCN(CC(=O)Nc1ccc(NC(C)=O)cc1)C(=O)c1cccnc1Sc1ccc(C)c(C)c1	2.9	3.1	1.8	41.2*	-3.5	-5.1
Cc1ccc(S(=O)(=O)N2[C@@H](c3ccc(C(C)(C)C)cc3)C(C(=O)O)=CC[C@H]2c2ccc(Cl)cc2)cc1	-1.8	24.9	-16.1	7.8	-6.9	24.7
CCOC(=O)N1C(=O)[C@@](CC)(c2ccccc2)N1C(=O)OCC	74.8*	34.4	-10.4	5.4	-8.7	48.6
COc1ccc(CN2C[C@@H](CO)O[C@@H](n3cnc4c(N(C)C)ncnc43)C2)cc1	.	-3.6	3.3	.	-3.4	10.8
COc1cccc(-c2cccc3c2NC(=O)C3(C)Cc2ccccc2F)c1 (centres undefined)	.	10.8	-0.6	.	-6.1	8.5
CC1(C(=O)NS(=O)(=O)c2ccc3c(c2)CCO3)CCN1C(=O)COc1ccc(Cl)cc1 (centres undefined)	.	5.4	-17.2	.	0.6	1.9
CC(C)C[C@H]1CNC(=S)N1C[C@H]1CCCN1C[C@H](Cc1ccc(O)cc1)N1C[C@H](CC(C)C)N(CC2CCCCCC2)C1=S	.	19.4	12.3	.	-9.2	42.2
COc1ccc(NC(=O)CSc2nc3ccc(Nc4nc(N5CCOCC5)nc(N5CCOCC5)n4)cc3s2)cc1	54.1	9.7	47.0	-2.0	-50.4*	56.2*
c1ccc2c(c1)CCN(c1ncnc3nc[nH]c13)C2	.	10.3	-3.4	1.8	-4.3	16.7
COCCCn1c(SCC(=O)NC2CCCCC2)nc2ccccc2c1=O	.	15.6	-16.7	-6.3	7.0	2.4
CC(=O)c1ccc(OCCCC(=O)Nc2nnc(C3CC3)s2)cc1	-6.3	-9.6	13.9	9.6	-21.3	-1.5
O=C(CCC(=O)OCC(F)(F)C(F)F)Nc1ccc(Cl)cc1	-1.8	63.4*	-9.3	0.4	-0.7	6.0
O=C(CN(c1ccc(Cl)cc1)S(=O)(=O)c1ccc(Cl)c([N+](=O)[O-])c1)NCCc1ccc(F)cc1	69.6*	95.4*	15.2	-12.6	-2.6	-4.9
COc1ccc(CCNC(=O)Nc2nc(C(N)CCc3ccccc3)cs2)cc1OC (centres undefined)	.	27.7	-24.0	.	0.6	-0.3
SMILES	TRPM1 prom inh	Peg3 promoter	Shn3 inh set2	LMP1 NFkB inh	KKLEB tox	CF NFkB block
O=C(Cn1cnc2c(nnn2-c2ccccc2)c1=O)NCc1ccco1	7.5	3.5	-20.0	87.0*	-1.3	-3.6
N#CC1(NC(=O)CN2C(=O)c3ccccc3C2=O)CCCCC1	3.8	5.2	-13.6	-12.7	8.5	-3.1
Cc1oc2c(Cl)c(Cl)c(O)c(CN(C)C)c2c1C(=O)c1ccc(Cl)cc1	-10.2	-7.5	16.0	17.6	12.7	50.7*
CCC/C(C)=N/NC(=O)c1ccccc1O	5.9	11.1	-18.9	-2.3	-2.3	5.1
Nc1nc(SCc2cccnc2)c2ncn(C3OC(CO)C(O)C3O)c2n1 (centres undefined)	8.5	13.6	-23.1	2.3	-12.2	14.7
NC(Cc1ccc(C(F)(F)F)cc1)c1csc(Nc2ccccn2)n1 (centres undefined)	.	104.7*	13.1	.	-7.1	-3.1
COCCNC(=O)/C(C#N)=C/c1ccc(O)c([N+](=O)[O-])c1	-4.6	-8.7	-5.4	20.3	6.7	-29.8
O=C(NCCc1ccc(F)cc1)Nc1ccc([N+](=O)[O-])cc1	-15.3	-56.2	17.7	-17.9	14.5	-27.6
O=C(c1c[nH]c(C(=O)C(Cl)(Cl)Cl)c1)c1ccc(F)cc1Cl	5.3	53.6*	22.6	2.8	8.5	15.6
CC(C)C[C@H]1CNC(=S)N1CC1CCCN1C[C@H](CC(C)C)N1C[C@H](Cc2ccc(O)cc2)N(CC2CCCCCC2)C1=S (some centres undefined)	10.7	87.3*	8.3	8.0	-1.0	39.4
Cc1ccc(C(=O)Nc2cccc(C(F)(F)F)c2)cc1Nc1cncnc1	-13.6	18.0	18.8	4.2	-2.8	28.8
O=C(COc1ccc2ccccc2c1)NNC(=O)Cc1ccccc1	7.4	6.8	-4.7	5.6	2.7	21.8
CN1CCN(CC(=O)c2cc(C(C)(C)C)c(O)c(C(C)(C)C)c2)CC1	-11.4	9.5	-4.1	86.2*	5.2	-26.8
C=CCN=C1NN=C(c2ccc3c(c2)OCCO3)CS1	68.6*	2.0	-10.5	46.6*	-9.7	6.5
COC(=O)c1ccc(CNC(=O)c2sccc2-c2ccccc2)cc1	79.3*	9.9	16.6	3.5	-8.3	9.7
CCNC(=O)C1CCCN(C(=O)Cc2ccc3ccccc3c2)CC1 (centres undefined)	.	-10.1	-2.1	.	0.4	11.3
Cc1ccc(C(=O)Nc2nc(C(N)Cc3ccc(C(F)(F)F)cc3)cs2)cc1 (centres undefined)	.	96.2*	16.2	.	-7.7	12.1
CC(=O)c1ccc(NC(=O)CSc2nc(N3CCOCC3)nc(N3CCOCC3)n2)cc1	-12.4	-121.3	-63.2	-10.4	13.4	-30.2
O=S(=O)(c1ccccc1)c1ncc(C(F)(F)F)cc1Cl	6.4	70.6*	49.2	10.9	-85.5*	88.7*
CCCn1c(=O)n(C)c(=O)c2c(SCC(=O)NC34CC5CC(CC(C5)C3)C4)nc(CC(C)C)nc21	67.6*	27.3	-0.4	-38.6	-11.4	14.1
